Test [1] relates to Hepatitis C virus NS3 helicase. Briefly: blockers of NS3h binding to ssDNA – biochemical, fluorescence polarization, LOPAC1280 library, primary screen (AID 687035; in the data active = inhibition above about 37%). Particulars: Purified HCV NS3 helicase, Cy5-dT15 ssDNA binding fluorescence polarization; stronger effect = higher value; concentration not given here. In general terms: Polarisation of emitted light reports the rotation of a fluorescent probe.

Test [2] is described as follows: compounds altering Cy5-DNA-NS3h complex signal – biochemical, LOPAC1280, artefact control for HCV NS3 helicase inhibitor project (AID 687037). Particulars: Cy5-DNA-NS3h complex fluorescence interference counterscreen. On the technique in general: The purpose of a counterscreen is to sort out artefacts and off-target activity.
Test [3] is described as follows: chitosan synthesis blockers in C. neoformans – flow cytometry, Cibacron Brilliant Red staining (AID 1347148).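 Also: compound exposure lasted three days at 37 degrees C.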 To be noted: Cryptococcus neoformans chitosan, stronger effect = lower value; at 10 µM unless noted. On the technique in general: Flow cytometry measures light scatter and fluorescence of single cells or particles in a stream.
Test [4] in a line: compounds altering HSF1 focus formation in cells – imaging, Selleck Cancer Library (AID 1347162; in the data active = plate-normalised HSF1 focus index below about 0.46). Particulars: human cells, HSF1 nuclear foci imaging, at 10 µM; SSMD: measured here: HSF1 foci SSMD mean; cell count: measured here: cell number; plate-normalised HSF1 focus index: stronger effect = lower value.
A short description of test [5]: blockers of polyQ-driven CASP3 activation – cell-based (AID 1583). Particulars: polyglutamine-induced caspase-3 activation, cell assay; stronger effect = higher value;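 tested at 10 µM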.
Test [6] is described as follows: yeast 75Q aggregation reduction – 75Q-TubU reporter (AID 1593). To be noted: Yeast 75Q polyglutamine aggregation reporter.
A short description of test [7]: restoration of touch response, mutant HTT neurons – whole organism, C. elegans mechanosensory neurons, N-terminal huntingtin (AID 1599). To be noted: C. elegans polyQ-huntingtin mechanosensory neurons, stronger effect = higher value.
The nature of test [8]: blockers of cytochrome c efflux from mitochondria – biochemical, purified mitochondria (AID 1603).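 Also: mouse liver mitochondria challenged with calcium chloride; signal normalized to the plate average as 100%.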 To be noted: stronger effect = lower value.
Test [9] in a line: polyglutamine aggregate formation blockers (AID 1604). Particulars: polyglutamine-induced protein aggregation inhibition assay; stronger effect = higher value; tested at 2.5 µM.
A short description of test [10]: glutamate transport activators, MN-1 cells, MN-1 cell line (AID 1612).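 Also: tested at 1 µM final; 0% = mean of DMSO vehicle wells on each plate; positive means more glutamate uptake than control and negative means less.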 To be noted: MN-1 motor neuron cells, stronger effect = higher value.
Test [11] is described as follows: GFP-Q80 aggregate reduction, neuronal-like cells, cell-based, NGF-treated PC12, GFPQ80 (AID 1614).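 Also: lower means fewer inclusions and 0 means no inclusions at all.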 To be noted: PC12 NGF-treated GFP-polyQ80 inclusion reduction.
The nature of test [12]: 75Q-TubH aggregate inhibition, S. cerevisiae, yeast (AID 1616). To be noted: S. cerevisiae 75Q-TubH polyglutamine aggregation suppression; stronger effect = higher value.
Test [13] concerns the target 6-phosphogluconate dehydrogenase, decarboxylating (Homo sapiens) (UniProt P52209). Briefly: inhibition of human phosphogluconate dehydrogenase – biochemical, recombinant enzyme, NADPH absorbance, primary screen (AID 1159550;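 active = at least 20% inhibition of 6-phosphogluconate dehydrogenase activity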). Particulars: recombinant 6PGD, NADPH absorbance 341 nm; at 10 µM; stronger effect = higher value.

For some assays here: Entries with a potency or affinity are not part of this list. The source made the active and inactive calls. Unless noted, no rule for the calls is given here.

6-phosphogluconate dehydrogenase, decarboxylating (Homo sapiens), sequence (P52209 whole entry, looked up): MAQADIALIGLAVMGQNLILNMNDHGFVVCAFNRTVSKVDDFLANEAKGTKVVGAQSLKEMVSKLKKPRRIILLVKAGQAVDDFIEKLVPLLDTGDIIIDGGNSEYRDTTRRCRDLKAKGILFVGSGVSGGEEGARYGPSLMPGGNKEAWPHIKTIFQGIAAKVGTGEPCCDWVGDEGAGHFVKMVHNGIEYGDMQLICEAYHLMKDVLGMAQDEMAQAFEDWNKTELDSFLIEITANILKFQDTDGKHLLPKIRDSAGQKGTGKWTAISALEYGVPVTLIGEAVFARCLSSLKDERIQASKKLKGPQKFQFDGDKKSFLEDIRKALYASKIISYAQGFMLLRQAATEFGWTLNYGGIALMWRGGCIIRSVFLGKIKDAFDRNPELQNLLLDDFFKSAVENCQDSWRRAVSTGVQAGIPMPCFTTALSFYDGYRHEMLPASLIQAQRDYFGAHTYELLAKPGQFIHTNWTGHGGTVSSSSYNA

Usually inhibition stands for the relative decrease from the control value, in per cent. Regarding `O=C1NCN(c2ccccc2)C12CCN(CCCC(c1ccc(F)cc1)c1ccc(F)cc1)CC2`, the inhibition in test [1] is 0% (inactive). Besides, the fluorescence ratio (interference) in [2] is 1 (inactive). Moreover, in test [3], the fold fluorescence was 5.05 [at 105.1 µM] (inactive).
Regarding `CN1CC[C@H](c2c(O)cc(O)c3c(=O)cc(-c4ccccc4Cl)oc23)[C@H](O)C1`, in test [4], the SSMD stood at 1.33, the cell count turned out to be 6730 and the plate-normalised HSF1 focus index was 1.07 (inactive).
As to `CCOc1ccccc1OCC1CNCCO1` (stereo unspecified), in test [5], the inhibition is -5.29%. In [6], the score came out at 1.39. For the same molecule, the rescue above control in test [7] is -3.95. In test [8], the cytochrome c release ratio was 1.06. This molecule displayed an inhibition of aggregation in test [9] of 12.9%. The molecule further yielded a glutamate uptake change in test [10] of 20.1%. Further, the inclusion score in [11] came to 2. Besides, the aggregation suppression score in test [12] turned out to be 1.38.
On to `Clc1cc(Cl)c(OCC#CI)cc1Cl`, for which the inhibition in test [5] was 55.6%. The score in test [6] was -0.06. For the same molecule, the rescue above control in test [7] amounted to 11. In addition, the cytochrome c release ratio in test [8] is 8.98. Further, in test [9], the inhibition of aggregation worked out at 58.5%. The molecule further gave a glutamate uptake change in [10] of 15.9%. In addition, the aggregation suppression score in test [12] is -0.184.
Turning to `CCCn1cnc2c1c(=O)n(CCCCC(C)=O)c(=O)n2C`, the figures for the inhibition in [1] and in [13] were 1% (inactive) and -7.06% (inactive), respectively. Further, the fluorescence ratio (interference) in test [2] is 1 (inactive).
For the molecule `CN(C)CCCO[C@@H]1[C@H]2OC(C)(C)O[C@H]2O[C@@H]1C(O)CO` (stereo partly specified), in [1], the inhibition was -4% (inactive). In test [2], the fluorescence ratio (interference) is 1 (inactive).

Source of the values: PubChem BioAssay.
